In PubChem BioAssay AID485350 (ICCB-Longwood Screening Facility, Harvard Medical School, 2010):
Hit rate of the full screen: of about 84,000 compounds, about 95 (0.1%) were called active. Cut-off read from the data, not from the text of the source: active = inhibition above about 25% (passing the limit was not always enough); inactive = the rest. Many of the other results were omitted from the sample, so actives are more common in it than they were.

test system: BasE (2,3-dihydroxybenzoate-AMP ligase), Acinetobacter baumannii ATCC 17978; assay: inhibitors of A. baumannii BasE – biochemical, Acinetobacter baumannii ATCC 17978, fluorescence polarization, primary screen (AID 485350); conditions: purified BasE, fluorescence polarization binding displacement; hits give high values; concentration not given here;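 note: 0% = negative plate control signal and 100% = positive plate control signal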

inhibition, inactive:
C=CCC(CC=C)(C(N)=O)c1ccccc1 2.87%
O=C(c1ccc(S(=O)(=O)N2CCOCC2)cc1)N1CCn2c1nc1ccccc12 -1.29%
CCn1c2ccccc2c2nnc(SCC(=O)NCCc3ccc(OC)c(OC)c3)nc21 -1.45%
Cc1cccc(C(CC(=O)NCc2cccs2)n2cccc2)c1 (stereo unspecified) 1.33%
O=C(OCC(=O)N1CCCc2ccccc21)c1cc2ccccc2oc1=O -0.7%
CCOC(=O)CC1=CSC(NC)N1c1c(C)cc(C)cc1C (stereo unspecified) 0.61%
CCN(CC(=O)NCc1cccs1)C(=O)c1ccc2c(c1)SC1=NS(=O)(=O)CCN12 0.92%
COC(=O)c1cccc(NS(=O)(=O)c2cccs2)c1 0.35%
CCCCn1c(SCc2nnc(-c3cccs3)o2)nc2cc(S(N)(=O)=O)ccc21 -3.81%
O=C(CC1SC(=Nc2ccccc2)NC1=O)NC1CC1 (stereo unspecified) 0.62%
CC(Oc1coc(CN2CCN(Cc3ccccc3)CC2)cc1=O)c1ccccc1 (stereo unspecified) -0.18%
O=C(NCc1ccc(-c2nc3ccccc3o2)cc1)c1ccccc1Br -0.19%
O=C1CSC(=Nc2ccccc2)N1S(=O)(=O)c1ccccc1 0.27%
C=CCn1cc(/C=C(\C#N)C(=O)NC2CCCCC2)c2ccccc21 2.71%
CC(c1ccccc1)N(C)CN1C(=O)c2ccccc2C1=O (stereo unspecified) -0.8%
O=C(c1cc(-c2cccs2)on1)N1CCCC1 -0.81%
O=C(C1=Cc2sc3c(c2CS1)CCCC3)N1CCCC1 0.06%
O=C(NCC(c1ccco1)N1CCCCC1)c1ccc(S(=O)(=O)N2CCCC2)cc1 (stereo unspecified) 1.67%
N#Cc1ccc(Cn2cc(Br)ccc2=O)cc1 0.99%
O=C1N(CNc2ccccc2)CCN1CNc1ccccc1 1.83%
c1snnc1C12CC3CC(CC(C3)C1)C2 -2.21%
COc1ccc(CNC(=O)c2cc3c(C)nccc3[nH]c2=O)cc1 0.94%
C/C(N)=C(/C#N)C(=O)CSc1n[nH]c(C(C)C)n1 1.38%
Cc1ccc(Cl)cc1NC(=O)CSc1nc2c(oc3ccccc32)c(=O)n1C1CCCC1 0.55%
CC(C)C(NC(=O)C1CCCCC1)C(=O)O (stereo unspecified) 3.11%
CC(=O)Nc1cccc(C(=O)OCC(=O)N2CCN(c3ccccc3)CC2)c1 0.21%
CCOC(=O)/C=C1\SCC(=O)N1Cc1cc(Cl)cc2c1OCOC2 -0.76%
O=C(O)Cc1ccc(C(F)(F)F)cc1 -1.44%
CN(C)S(=O)(=O)c1ccc(C(=O)Nc2ccccc2C(=O)NCc2ccc3c(c2)OCO3)cc1 -2.15%
CCc1ccc(CCC(=O)O)cc1 1.07%
Clc1ccc(/C=N/NCc2cn3ccsc3n2)cc1 0.12%
O=S(=O)(NCCC1=CCCCC1)c1ccc(Cl)cc1 -0.06%
Cc1ccc(CN2CCC(CNC(=O)Cn3c(=O)oc4ccccc43)CC2)cc1 3.44%
CCOc1ccnc2sc(C(=O)c3cccnc3)c(N)c12 1.88%
O=C(CSc1nnc(Cc2csc(Nc3cccc(Cl)c3)n2)o1)c1ccc2c(c1)OCCO2 -0.63%
CCOC(=O)c1c(C)[nH]c(C(=O)CN2C(=O)NC(CC)(c3ccc(F)cc3)C2=O)c1C (stereo unspecified) -1.75%
COCCc1cc(C(F)(F)F)c2c(=O)n(C)c(=O)n(C)c2n1 -0.29%
N#Cc1cccc(OC(=O)c2ccccc2)c1 1.16%
CO/N=C(/C(=O)N[C@@H]1C(=O)N2C(C(=O)[O-])=C(C[N+]3(C)CCCC3)CS[C@H]12)c1csc(N)n1 -0.27%
Cc1cc(Oc2ccc3c(c2)OCO3)nc2ccccc12 6.24%
O=C(c1ccc2c(c1)C(=O)N(Cc1ccncc1)C2=O)N1CCN(S(=O)(=O)c2ccc(OC(F)(F)F)cc2)CC1 0.9%
O=C(O)Cc1cc(=O)n(C2CCS(=O)(=O)C2)[nH]1 (stereo unspecified) -0.2%
CS(=O)c1nc(-c2cccs2)cc(-c2ccccc2)c1C#N (stereo unspecified) -2.06%
COc1cc2c(cc1OC)C(C)N(Cc1sc3ccccc3c1C)CC2 (stereo unspecified) -2.07%
Cc1cc(C)n2nc(SCc3nc4ccc(Cl)cc4n3CCO)nc2n1 -0.85%
Cc1ccc(C2=NN(C(=O)CSc3nc(N)cc(N)n3)C(c3ccco3)C2)cc1 (stereo unspecified) 2.13%
CCOC(=O)c1cc(-c2ccc(S(=O)(=O)N(C)Cc3cnn(-c4ccccc4)c3)s2)on1 -0.03%
Cc1cc(C(=O)N/N=C/c2ccc(O)cc2)c2ccccc2n1 -0.11%
NC(=O)C[n+]1cccc(C(N)=O)c1 -2.44%
N#CSc1ccc(N2CCCCC2)cc1 1.12%
O=C(Oc1ccc2c3c(c(=O)oc2c1)CCC3)C1CCCCC1 2.18%
COc1cc(OC)c(C2Nc3c(C)cc(C)cc3-c3cc(C)nn32)cc1OC (stereo unspecified) 0.21%
O=C1CN(C(=O)CSC2=Nc3ccccc3CS2)c2ccccc2N1 -1.75%
CCOC(=O)c1nn(-c2ccccc2)c(=O)cc1OCC 0.32%
COc1ccc(Cl)cc1NC(=O)CN1C(=O)CSC(C)C1=O (stereo unspecified) 0.33%
Cn1c(N)c(C(=O)NCc2ccccc2)c2nc3ccccc3nc21 -1.54%
Cc1[nH]c2ccccc2c1C1=CCN(S(=O)(=O)c2cccc3nsnc23)CC1 -2.27%
Oc1ccc(N=Cc2cn(-c3ccccc3)nc2-c2ccco2)cc1 -0.83%
CC1(C)CC(=O)C=C(N2CCN(c3ccccc3F)CC2)C1 0.11%
CCn1c(N2CCN(S(C)(=O)=O)CC2)nc2ccccc21 -0.64%
COc1ccc(O)c(C(=O)c2cnn(C(=O)c3ccc4c(=O)n5c(nc4c3)CCC5)c2)c1 -0.87%
